# Assay results from the supplement of paper PMC10849652.
# Of roughly 7,900 targets only a part is listed; those with a hit were picked by preference. About 0.6% of all pairs of compound and target were hits. Unmarked numbers belong to inactive results.
# Tests used:
# Experiment in all cases: log2 fold change, soluble protein after heating vs DMSO (PISA); higher = thermal stabilisation; K562 cells, 10 uM, 30 min; active = over 0.2 and 3.5 SD of the protein, either way, in both replicates (recomputed)
# erlotinib = compound: C#Cc1cccc(Nc2ncnc3cc(OCCOC)c(OCCOC)cc23)c1 [erlotinib]
# How it was run: (§1)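 K562 cells at 2×10^6 cells/mL were treated for 30 min with 10 μM compound, and aliquots were heated for 3 min over 48°C-58°C before pooling. Extraction used PBS with 0.5% NP-40 at 4°C, and soluble protein was the supernatant after 21,000xg for 90 min, measured by TMTpro 16plex LC-MS/MS with channel sums equalised. Thermal stability values, relative to control samples and from duplicates, are log2 fold changes.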
# [1] = compound: C/C(=N\NC(=O)C1=CC(=CC=C1)S(=O)(=O)N2CCOCC2)/C3=C(C=CC(=C3)Cl)O
# How it was run: as §1
# [2] = compound: C1=CC(=C(C=C1Cl)C2=NC3=NC=CN=C3C(=N2)NC4=CC=NC=C4)F
# How it was run: as §1
# [3] = compound: C1=CC(=CC=C1C2=NC3=C(N2)C=C(C=C3)C(=O)N)OC4=CC=C(C=C4)Cl
# How it was run: as §1
# [4] = compound: C1=CC2=C(C=CC(=C2)/C=C\3/C(=O)NC(=NCC4=CC=CS4)S3)N=C1
# How it was run: as §1
# [5] = compound: C1=CC2=NC=CN=C2C=C1/C=C/3\C(=O)NC(=O)S3
# How it was run: as §1
# [6] = compound: C1=CC=C(C=C1)C2=NC(=C(N2)C3=CC=NC=C3)C4=CC(=C(C=C4)Cl)O
# How it was run: as §1
# [7] = compound: C1=CC=C2C(=C1)C3=NNC4=CC=CC(=C43)C2=O
# How it was run: as §1
# [8] = compound: C1CCN(C1)C(=O)NC2=CC=CC(=C2)NC3=NC=C(C(=N3)NCCC4=CN=CN4)Br
# How it was run: as §1
# [9] = compound: C1CN(CCC1(CC2=CC=C(C=C2)Cl)N)C3=NC=NC4=C3C=CN4
# How it was run: as §1
# IRAK-1-4 Inhibitor I = compound: C1COCCN1CCN2C3=CC=CC=C3N=C2NC(=O)C4=CC(=CC=C4)[N+](=O)[O-] [IRAK-1-4 Inhibitor I]
# How it was run: as §1
# ibrutinib = compound: C=CC(=O)N1CCC[C@@H](n2nc(-c3ccc(Oc4ccccc4)cc3)c3c(N)ncnc32)C1 [ibrutinib]
# How it was run: as §1
# [10] = compound: CC(=O)c1cnc2ccc(-c3cc(Cl)c(O)c(Cl)c3)nc2c1N[C@H]1CC[C@H](CN(C)C)CC1
# How it was run: as §1
# ralimetinib = compound: CC(C)(C)Cn1c(N)nc2ccc(-c3[nH]c(C(C)(C)C)nc3-c3ccc(F)cc3)nc21 [ralimetinib]
# How it was run: as §1
# [11] = compound: CC(C)(O)CC(=O)NCCn1ccc2ncnc(Nc3ccc(Oc4cccc(C(F)(F)F)c4)c(Cl)c3)c21
# How it was run: as §1
# [12] = compound: CC(C)C1=C2N=C(C=C(N2N=C1)NCC3=CC=CC=C3)NCCCCCCN
# How it was run: as §1
# [13] = compound: CC(C)C[C@@H](C=O)NC(=O)[C@H](CC(C)C)NC(=O)[C@H](CC(C)C)NC(=O)OCc1ccccc1
# How it was run: as §1
# pinometostat = compound: CC(C)N(C[C@H]1O[C@@H](n2cnc3c(N)ncnc32)[C@H](O)[C@@H]1O)[C@H]1C[C@@H](CCc2nc3cc(C(C)(C)C)ccc3[nH]2)C1 [pinometostat]
# How it was run: as §1
# [14] = compound: CC1=C(C(CC(=O)N1)C2=CC=C(C=C2)C(F)(F)F)C(=O)NC3=C(C=C4C(=C3)C=NN4)F
# How it was run: as §1
# [15] = compound: CC1=C(C2=C(C=C1)C(=O)C3=CC=CC=C3N2CCCN)C
# How it was run: as §1
# Chain of UniProt Q6QNY0 (Q6QNY0 whole entry, looked up): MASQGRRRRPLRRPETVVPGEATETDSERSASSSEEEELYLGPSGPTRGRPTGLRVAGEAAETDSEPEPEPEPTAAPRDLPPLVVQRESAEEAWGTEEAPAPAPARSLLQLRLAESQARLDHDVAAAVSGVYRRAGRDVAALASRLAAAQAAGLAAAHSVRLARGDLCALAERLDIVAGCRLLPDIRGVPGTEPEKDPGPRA
# Chain of UniProt Q8N6S5 (Q8N6S5 whole entry, looked up): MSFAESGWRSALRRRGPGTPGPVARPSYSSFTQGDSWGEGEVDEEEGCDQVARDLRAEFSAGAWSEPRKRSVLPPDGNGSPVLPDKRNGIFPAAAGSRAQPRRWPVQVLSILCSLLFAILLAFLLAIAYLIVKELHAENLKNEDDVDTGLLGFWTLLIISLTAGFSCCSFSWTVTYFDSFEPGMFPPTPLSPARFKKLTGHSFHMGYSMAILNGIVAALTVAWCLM
# Chain of UniProt Q9NVI7 (Q9NVI7 whole entry, looked up): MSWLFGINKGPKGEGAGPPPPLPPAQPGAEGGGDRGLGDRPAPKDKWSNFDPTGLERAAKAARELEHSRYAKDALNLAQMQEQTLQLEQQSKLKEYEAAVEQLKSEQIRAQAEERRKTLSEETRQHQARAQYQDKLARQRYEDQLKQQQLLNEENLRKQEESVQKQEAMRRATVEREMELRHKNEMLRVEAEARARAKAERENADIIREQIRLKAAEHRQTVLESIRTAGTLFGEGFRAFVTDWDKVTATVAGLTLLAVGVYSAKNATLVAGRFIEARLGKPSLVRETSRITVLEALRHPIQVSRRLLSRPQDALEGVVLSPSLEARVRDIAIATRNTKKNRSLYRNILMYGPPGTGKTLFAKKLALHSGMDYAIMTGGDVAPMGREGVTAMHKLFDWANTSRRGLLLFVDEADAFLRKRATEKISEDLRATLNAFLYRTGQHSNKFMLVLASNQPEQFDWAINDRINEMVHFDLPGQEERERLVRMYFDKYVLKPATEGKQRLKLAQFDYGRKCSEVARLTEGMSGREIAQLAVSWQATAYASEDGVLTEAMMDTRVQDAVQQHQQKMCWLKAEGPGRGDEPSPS
# Chain of UniProt Q9H7F0 (Q9H7F0 whole entry, looked up): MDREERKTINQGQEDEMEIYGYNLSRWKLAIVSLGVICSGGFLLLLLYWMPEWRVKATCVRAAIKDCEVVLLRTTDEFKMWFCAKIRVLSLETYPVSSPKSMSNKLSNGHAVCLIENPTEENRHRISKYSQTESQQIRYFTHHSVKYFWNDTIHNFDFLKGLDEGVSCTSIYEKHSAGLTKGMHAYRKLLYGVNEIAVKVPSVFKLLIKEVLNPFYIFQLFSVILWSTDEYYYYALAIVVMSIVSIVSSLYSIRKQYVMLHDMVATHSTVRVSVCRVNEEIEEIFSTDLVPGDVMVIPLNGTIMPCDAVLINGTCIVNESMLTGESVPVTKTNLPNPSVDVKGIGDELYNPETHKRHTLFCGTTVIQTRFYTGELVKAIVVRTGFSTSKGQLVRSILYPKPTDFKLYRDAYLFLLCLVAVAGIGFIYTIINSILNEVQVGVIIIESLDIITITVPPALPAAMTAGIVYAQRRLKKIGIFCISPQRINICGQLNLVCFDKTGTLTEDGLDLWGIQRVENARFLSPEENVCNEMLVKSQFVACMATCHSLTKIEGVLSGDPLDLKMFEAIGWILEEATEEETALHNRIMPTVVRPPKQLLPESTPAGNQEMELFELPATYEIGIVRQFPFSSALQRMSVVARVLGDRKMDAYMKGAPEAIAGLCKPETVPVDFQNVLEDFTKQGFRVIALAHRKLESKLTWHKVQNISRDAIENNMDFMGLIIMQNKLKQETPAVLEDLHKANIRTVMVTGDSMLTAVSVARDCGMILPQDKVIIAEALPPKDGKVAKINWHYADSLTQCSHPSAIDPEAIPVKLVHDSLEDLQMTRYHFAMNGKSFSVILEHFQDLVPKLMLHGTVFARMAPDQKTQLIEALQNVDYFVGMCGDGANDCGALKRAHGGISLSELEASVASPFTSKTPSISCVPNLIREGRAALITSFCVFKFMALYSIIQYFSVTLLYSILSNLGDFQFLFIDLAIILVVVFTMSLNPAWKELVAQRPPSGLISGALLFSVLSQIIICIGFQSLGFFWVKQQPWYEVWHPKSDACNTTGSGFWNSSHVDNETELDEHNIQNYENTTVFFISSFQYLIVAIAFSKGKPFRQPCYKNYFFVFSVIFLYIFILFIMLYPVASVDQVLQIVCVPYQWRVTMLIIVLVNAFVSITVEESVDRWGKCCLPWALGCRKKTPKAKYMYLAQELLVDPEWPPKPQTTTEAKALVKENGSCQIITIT
# Chain of UniProt Q9NQ11 (Q9NQ11 whole entry, looked up): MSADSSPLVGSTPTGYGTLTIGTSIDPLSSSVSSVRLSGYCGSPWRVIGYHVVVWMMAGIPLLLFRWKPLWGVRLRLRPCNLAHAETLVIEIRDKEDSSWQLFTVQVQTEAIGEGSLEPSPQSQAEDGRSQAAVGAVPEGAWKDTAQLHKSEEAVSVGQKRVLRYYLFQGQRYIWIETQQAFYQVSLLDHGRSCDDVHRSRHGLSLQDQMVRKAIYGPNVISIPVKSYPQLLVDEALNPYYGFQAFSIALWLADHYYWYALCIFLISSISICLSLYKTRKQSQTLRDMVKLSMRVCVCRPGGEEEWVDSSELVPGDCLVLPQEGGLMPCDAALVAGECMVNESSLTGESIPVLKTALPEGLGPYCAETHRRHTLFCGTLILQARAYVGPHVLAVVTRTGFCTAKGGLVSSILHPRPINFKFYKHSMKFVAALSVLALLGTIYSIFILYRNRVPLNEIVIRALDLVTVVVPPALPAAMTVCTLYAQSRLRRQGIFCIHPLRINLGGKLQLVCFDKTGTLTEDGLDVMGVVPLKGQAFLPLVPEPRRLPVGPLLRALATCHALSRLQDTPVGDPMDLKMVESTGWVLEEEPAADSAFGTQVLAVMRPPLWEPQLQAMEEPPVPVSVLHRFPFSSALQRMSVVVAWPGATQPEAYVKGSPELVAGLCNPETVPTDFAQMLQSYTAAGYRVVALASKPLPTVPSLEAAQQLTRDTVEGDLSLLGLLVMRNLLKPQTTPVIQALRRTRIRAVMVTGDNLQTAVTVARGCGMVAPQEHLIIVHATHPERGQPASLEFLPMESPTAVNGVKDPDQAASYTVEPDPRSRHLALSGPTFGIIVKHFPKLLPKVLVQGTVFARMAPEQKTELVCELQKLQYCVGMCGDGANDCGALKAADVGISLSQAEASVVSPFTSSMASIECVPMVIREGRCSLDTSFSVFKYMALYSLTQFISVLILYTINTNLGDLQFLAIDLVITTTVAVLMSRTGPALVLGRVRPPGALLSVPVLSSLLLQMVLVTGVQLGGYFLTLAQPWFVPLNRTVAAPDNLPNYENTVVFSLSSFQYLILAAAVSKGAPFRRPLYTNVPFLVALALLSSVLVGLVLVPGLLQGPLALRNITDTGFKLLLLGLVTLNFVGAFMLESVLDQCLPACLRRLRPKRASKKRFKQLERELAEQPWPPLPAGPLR
# Chain of UniProt Q8N6H7 (Q8N6H7 whole entry, looked up): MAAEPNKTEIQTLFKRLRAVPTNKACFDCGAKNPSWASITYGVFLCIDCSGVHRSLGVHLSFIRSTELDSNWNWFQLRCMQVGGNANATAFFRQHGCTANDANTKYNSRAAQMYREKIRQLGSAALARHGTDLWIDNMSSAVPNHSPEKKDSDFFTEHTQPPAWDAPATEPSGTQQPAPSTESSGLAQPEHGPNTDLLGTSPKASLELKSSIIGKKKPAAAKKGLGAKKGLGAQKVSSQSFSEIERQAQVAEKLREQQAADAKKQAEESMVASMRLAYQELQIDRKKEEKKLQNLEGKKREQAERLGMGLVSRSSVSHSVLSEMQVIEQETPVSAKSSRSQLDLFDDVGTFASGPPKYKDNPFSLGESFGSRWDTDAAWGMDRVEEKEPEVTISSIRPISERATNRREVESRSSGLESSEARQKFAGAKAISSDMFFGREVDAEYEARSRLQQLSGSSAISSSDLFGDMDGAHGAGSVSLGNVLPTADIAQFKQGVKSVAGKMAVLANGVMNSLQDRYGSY
# Chain of UniProt O94973 (O94973 whole entry, looked up): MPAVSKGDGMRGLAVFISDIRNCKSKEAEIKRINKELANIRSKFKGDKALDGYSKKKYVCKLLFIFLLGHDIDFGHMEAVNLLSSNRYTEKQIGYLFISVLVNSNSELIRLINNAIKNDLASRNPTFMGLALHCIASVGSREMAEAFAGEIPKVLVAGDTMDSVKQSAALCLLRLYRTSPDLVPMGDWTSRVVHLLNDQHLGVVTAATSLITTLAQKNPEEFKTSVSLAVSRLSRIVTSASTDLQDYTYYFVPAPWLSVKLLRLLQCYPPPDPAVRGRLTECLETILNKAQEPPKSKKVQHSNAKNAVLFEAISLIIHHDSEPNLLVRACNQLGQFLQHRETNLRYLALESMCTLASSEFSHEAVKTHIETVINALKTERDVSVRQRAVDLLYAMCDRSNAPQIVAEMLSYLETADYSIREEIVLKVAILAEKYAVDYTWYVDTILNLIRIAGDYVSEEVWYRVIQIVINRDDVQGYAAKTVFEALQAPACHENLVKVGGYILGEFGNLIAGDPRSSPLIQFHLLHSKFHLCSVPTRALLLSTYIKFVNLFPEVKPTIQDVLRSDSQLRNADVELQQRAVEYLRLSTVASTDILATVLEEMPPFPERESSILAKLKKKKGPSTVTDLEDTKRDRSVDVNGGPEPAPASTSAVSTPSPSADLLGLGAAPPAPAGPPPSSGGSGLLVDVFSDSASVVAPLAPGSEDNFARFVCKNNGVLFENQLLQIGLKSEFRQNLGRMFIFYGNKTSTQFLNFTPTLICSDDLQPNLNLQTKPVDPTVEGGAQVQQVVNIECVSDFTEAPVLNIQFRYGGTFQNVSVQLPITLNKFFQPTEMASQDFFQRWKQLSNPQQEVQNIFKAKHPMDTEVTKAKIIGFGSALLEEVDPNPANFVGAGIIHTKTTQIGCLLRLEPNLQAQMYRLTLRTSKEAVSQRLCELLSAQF
# Chain of UniProt O00244 (O00244 whole entry, looked up): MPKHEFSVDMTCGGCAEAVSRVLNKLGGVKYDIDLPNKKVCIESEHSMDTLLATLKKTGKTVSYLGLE
Target,log2 fold change (erlotinib),log2 fold change [1],log2 fold change [2],log2 fold change [3],log2 fold change [4],log2 fold change [5],log2 fold change [6],log2 fold change [7],log2 fold change [8],log2 fold change [9],log2 fold change (IRAK-1-4 Inhibitor I),log2 fold change (ibrutinib),log2 fold change [10],log2 fold change (ralimetinib),log2 fold change [11],log2 fold change [12],log2 fold change [13],log2 fold change (pinometostat),log2 fold change [14],log2 fold change [15]
AP2M1 (UniProt Q96CW1),-0.067,0.006,-0.012,0.017,0.005,-0.016,0.036,-0.26 (active),-0.367 (active),-0.01,-0.049,0.043,-0.043,0.036,0.022,0.045,0.011,0.026,0.011,0.079
ATIC (UniProt P31939),0.031,0.033,0.062,0.006,0.005,-0.067,0.094,0.016,-0.031,0.035,0.018,0.013,-0.015,-0.007,0,0.079,-0.044,-0.04,-0.023,0.064
BLOC1S3 (UniProt Q6QNY0),0.027,-0.009,0.04,-0.003,0.093,0.012,0.031,-0.052,-0.032,0.052,0.018,-0.037,0.427 (active),-0.033,-0.058,0.005,-0.045,-0.041,-0.01,0.076
ATOX1 (UniProt O00244),-0.033,0.307,0.141,0.068,-0.089,0.074,0.242,0.112,-0.061,0.024,0.018,0.01,0.154,0.23,-0.005,0.109,-0.198,-0.153,-0.004,0.099
AP2A2 isoform 2 (UniProt O94973),0.007,0.014,-0.004,-0.012,0.007,0.004,0.072,-0.118,-0.284 (active),0.028,-0.003,-0.015,0.008,0.006,0.033,0.019,0.032,0.025,-0.02,0.107
BST2 (UniProt Q10589),-0.018,0.026,-0.046,0,0.009,0.024,-0.062,-0.013,0.066,-0.063,-0.004,0,-0.109,0.033,0.025,-0.108,0.12,-0.006,0.026,0.017
B4GALNT1 (UniProt Q00973),-0.176,-0.006,0.029,0.101,0.124,-0.038,-0.073,-0.189,0.069,-0.141,0.01,-0.159,-0.188,-0.129,0.017,0.038,0.052,-0.101,-0.119,0.057
ATP6V0A2 (UniProt Q9Y487),-0.009,0,-0.045,0.031,-0.025,0.031,0.024,0.041,-0.016,0.002,-0.006,-0.026,-0.017,0.057,-0.01,-0.297 (active),0.049,0.054,0.008,0.003
ARFGAP2 (UniProt Q8N6H7),0.017,0.034,0.019,-0.016,0.06,0,-0.01,-0.007,-0.053,-0.009,-0.016,-0.064,-0.014,-0.001,-0.032,0.062,-0.005,0.046,-0.006,0.005
BLVRB (UniProt P30043),0.03,0.112,0.237 (active),-0.031,-0.015,0.072,0.042,0.014,0.001,0.056,0.075,0.037,0.154,0.056,-0.019,-0.048,-0.037,-0.005,-0.046,0.059
AHSA1 (UniProt O95433),0.007,0.011,0.081,-0.015,0.012,0.037,0.013,0.039,-0.006,0.023,0.002,-0.043,-0.007,0,-0.022,-0.038,-0.008,-0.045,0.003,0
ALG11 (UniProt Q2TAA5),-0.015,0.042,0.075,0.013,0.074,0.054,0.009,-0.048,-0.045,-0.014,0.003,0.09,0.053,-0.014,-0.112,0.037,-0.064,0.032,0.002,0.23 (active)
ATAD3A isoform 2 (UniProt Q9NVI7),-0.036,0.02,-0.045,0.006,-0.038,-0.013,-0.04,0.017,0.037,-0.101,-0.005,0.08,-0.075,0.009,-0.023,-0.468 (active),0.075,0.082,0,0.096
ATP13A3 (UniProt Q9H7F0),0.043,-0.046,0.05,0.018,0.016,0.038,-0.006,-0.028,0.017,0.049,0.043,-0.005,0.004,-0.032,-0.136,-0.199,0.073,-0.007,0.042,-0.035
ARL6IP6 (UniProt Q8N6S5),0.064,0.116,-0.102,0.034,-0.006,0.001,0.201,-0.087,0.01,-0.036,0.12,0.056,0.168,0.413 (active),0,-0.049,-0.199,0.069,-0.014,0.02
ATP13A2 (UniProt Q9NQ11),0.047,0.012,0.011,0.096,0.024,0.099,0.01,-0.042,0.035,0.082,0.04,0.074,0.007,-0.033,-0.03,-0.511 (active),0.011,0.063,0.044,0.181
